The list is not random: actives were taken first. Their share in the collection is about 7.9%.
HT1080-NT tox = qHTS for induction of synthetic lethality in tumor cells producing 2HG: qHTS for the HT-1080-NT fibrosarcoma cell line; HT-1080-NT fibrosarcoma viability, CellTiter-Glo ATP luminescence, 48 h; Potency, µM (series often up to 46.1 µM), for the others: top-dose activity, negative = less viability, usual class: cytotoxic; 360,000 compounds, 1.6% hits; AID 686970, 2013;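 also: NT is the 2HG producing partner of a matched IDH1 knockdown line; 0% = DMSO-treated cells and -100% = media-only wells without cells; nearly all actives have a fitted effect of over 55% in size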
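HT-1080-NT; 750 cells/well; 5% FBS RPMI; 48 h compound, 37 degrees C; CellTiter-Glo luminescence; curve fitting and curve-class assignment.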
HT1080 IDH1KD tx = qHTS for induction of synthetic lethality in tumor cells producing 2HG: qHTS for the HT-1080-IDH1KD cell line; HT-1080 IDH1 knockdown viability, ATP luminescence, 48 h; Potency, µM (top dose mostly 46.1 µM), for the others: top-dose activity, negative = toxicity, most hits filed as cytotoxic; 360,000 compounds, 2% hits; AID 686971, 2013;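 also: 0% = DMSO wells and -100% = cell-free medium wells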
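Knockdown cells (IDH1KD HT-1080) received compounds 2 h after plating at 750 cells/well and were kept 48 h at 37 °C in 5% FBS RPMI. A CellTiter-Glo luminescence read gave % activity for curve fitting.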
KB-3-1 cytotox = qHTS assay for MDR1-selective chemotherapeutics: Primary screen using the parental adenocarcinoma cell KB-3-1 | KB-3-1 viability, CellTiter-Glo ATP luminescence, 72 h | Potency, µM (series often up to 46.1 µM), usual class: cytotoxic | 400,000 compounds, 1.4% hits | AID 1347075, 2019; also: % is scaled to controls: 0 for no effect and ±100 for the full control effect; nearly all actives have a fitted effect of over 60% in size
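Using CellTiter-Glo luminescence, growth of non-resistant KB-3-1 adenocarcinoma cells is assessed 72 h after pin-tool compound addition at 37 °C. Normalized responses across the concentration series yield fitted curves.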
MCF10A rereplic = A quantitative high throughput screen for small molecules that induce DNA re-replication in MCF 10a normal breast cells; Potency, µM (doses to about 46.1 µM), for the others: top-dose activity, positive = re-replication, actives largely listed as activators; 350,000 compounds, 2.9% hits; MCF 10A DNA re-replication, Hoechst nuclear intensity, 48 h; also: % of control where 0% means no effect; nearly all actives have a fitted effect of over 50% in size
SW480 rereplic = A quantitative high throughput screen for small molecules that induce DNA re-replication in SW480 colon adenocarcinoma cells; Potency, µM (top dose mostly 46.1 µM), inactives show at the highest dose re-replication activation, usual class: activators; SW480 DNA re-replication, Hoechst DNA content imaging, 48 h; 340,000 compounds, 1.8% hits; also: % of control where 0% means no effect; nearly all actives have a fitted effect of over 55% in size
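Treated cells incubate 48 hr (37 C, 5% CO2), are stained 40 min with Hoechst, and nuclear fluorescence is enumerated; a rise in nuclei with high DNA signal marks re-replication.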
KB-V1 MDR tox = qHTS assay for MDR1-selective chemotherapeutics: Primary screen using the drug-selected MDR subline cells KB-V1; AID 1347076, 2019; KB-V1 MDR cells viability, CellTiter-Glo, 72 h; 400,000 compounds, 3.4% hits; Potency, µM (highest dose often 46.1 µM), most hits filed as cytotoxic; also: % is scaled to controls: 0 for no effect and ±100 for the full control effect; nearly all actives have a fitted effect of over 60% in size
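qHTS viability screen in drug-selected KB-V1 MDR cells: 72 h compound treatment at 37 degrees C, ATP luminescence end point.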
Active calls of the source: *; i = inactive; ? = inconclusive; . = not tested or not shown; [ ] = remark or other dose. Calls follow the shape of the dose curve; as a rule, active = well fitted curve in the direction sought with a large enough effect; inconclusive = small, poorly fitted or top-dose-only effect, or another doubt; inactive = no such curve, though single readings can be large; an effect the other way counts as inactive or inconclusive. Potency is read from the fitted curve at half-maximal effect.

SMILES	HT1080-NT tox	HT1080 IDH1KD tx	KB-3-1 cytotox	MCF10A rereplic	SW480 rereplic	KB-V1 MDR tox
O=C(Nc1cccc(C(F)(F)F)c1)c1ccc(Cn2cc(Br)cn2)o1	-2%	-12%	i	?	1%	i
Cc1cccc(S(=O)(=O)c2c(N)n(/N=C/c3ccccc3)c3nc4ccccc4nc23)c1	21%	2%	i	16%	12%	i
COc1ccc2nc3sc(C(=O)NCCCN4CCc5ccccc5C4)cc3cc2c1	-12%	-13%	i	?	?	5.8µM*
CCc1ccc(S(=O)(=O)ON2C(=O)c3ccccc3C2=O)cc1	-24%	-25%	i	18µM*	?	i
CC(C)C[C@@H](CNCC(=O)[C@H](C)NC(=O)c1[nH]cnc1C(=O)N[C@@H](C)CN)NC(=O)c1nc[nH]c1C(=O)N[C@@H](C)C(=O)O	-1%	-7%	i	1%	-2%	i
COc1ccc(O)c(/C=C2/SC(=S)N(Cc3ccccc3)C2=O)c1	0%	1%	?	13µM*	15%	?
COc1ccc(Cl)cc1NC(=O)CN1c2ccccc2CC1C (centres undefined)	?	?	?	14%	5%	15µM*
Nc1nc(COC(=O)C2CC(=O)N(CCc3ccccc3)C2)nc(Nc2ccccc2)n1 (centres undefined)	8%	9%	i	2%	-17%	i
Nc1c(Cl)ncnc1N/N=C/c1ccc2ccccc2n1	?	?	21µM*	21µM*	0.26µM*	i
O=c1c(Cl)c(Nc2cccc(Cl)c2)cnn1-c1nc2ccccc2s1	-5%	5%	?	8%	-2%	i
CC(C)c1nnc(NC(=O)CN(C)S(=O)(=O)c2ccc3c(c2)OCCO3)s1	-5%	-6%	i	8%	-8%[9.22 µM]	i
CC(/C=N/n1cnnc1)=C\c1ccccc1	12%	16%	5.2µM*	1%	-3%	1.8µM*
CCCCc1cc(=O)oc2c(CN3CCCC3)c(O)ccc12	0%	-4%	i	-4%	-6%	i
Cc1ccc(-c2nn3c(C)nnc3s2)cc1NC(=O)c1ccc(-c2ccc(Cl)cc2Cl)o1	?	?	21µM*	7.3µM*	18%	?
COc1cc(/C=C/C(=O)N2C(=O)c3cccc(N)c3C2=O)cc(OC)c1OC	-9%	-8%	i	9.2µM*	?	i
CNC(=S)N/N=C/c1cc(C)n(-c2ccc(Cl)c(Cl)c2)c1C	-27%	-28%	i	?	8%	i
COc1ccccc1C(=O)N(Cc1ccc(Cl)cc1)C1CCS(=O)(=O)C1 (centres undefined)	15%	-5%	i	-5%	-12%	i
COC(=O)[C@H](C)NC(=O)Nc1ccc(OC)cc1OC	7%	4%	i	-1%	3%	i
O=C1OCC2=C1C(c1ccc3c(c1)OCO3)c1cc3c(cc1O2)OCO3 (centres undefined)	3.3µM*	6.5µM*	3.3µM*	8.2µM*	4.6µM*	1.5µM*
Cc1nn(Cc2cccc(F)c2)c(C)c1NC(=O)c1ccc(COc2ccccc2Cl)cc1	2µM*	?	i	?	27%	2.6µM*
Cn1cnnc1SCC(=O)Nc1cc(C(=O)O)cc(C(=O)O)c1	.	.	i	.	.	i
COc1ccc(NS(=O)(=O)c2cc(NC(=O)c3cnc(C)cn3)ccc2N2CCCC2)cc1	-19%	0%	i	17%	79%	4.6µM*
Cc1cc[n+]2cc(-c3cccc([N+](=O)[O-])c3)c(-c3cccc([N+](=O)[O-])c3)cc2c1	1%	3%	i	-2%	2.6µM*	i
Cn1c(=NC(=O)c2ccc(S(=O)(=O)N3CCCc4ccccc43)cc2)sc2cc(S(C)(=O)=O)ccc21	3%	0%	i	4%	0%	3.7µM*
CC(=O)/C=C/c1ccc2ccccc2n1	?	?	i	15µM*	9.2µM*	i
SMILES	HT1080-NT tox	HT1080 IDH1KD tx	KB-3-1 cytotox	MCF10A rereplic	SW480 rereplic	KB-V1 MDR tox
COCCn1c(SCC(=O)Nc2ccc(S(=O)(=O)N3CCOCC3)cc2)nc2ccccc21	10%	6%	i	16%	-2%	5.2µM*
C=CCn1c(COc2ccccc2F)nnc1SCC(=O)Nc1cc2oc3ccccc3c2cc1OC	-20%	-21%	?	12%	4%	?
CCOC(=O)c1c(NC(=O)c2ccc(N3C(=O)C4C5C=CC(C5)C4C3=O)cc2)sc2c1CCCC2 (centres undefined)	5%	11%	i	?	3%	16µM*
O=C1NC[C@@H](CCCCN2C[C@H](Cc3ccccc3)N(CCC3CCCCC3)C(=O)C2=O)N(Cc2ccccc2)C1=O	?	21µM*	?	.	.	?
COc1ccccc1N1CCN(C/C(C)=C/c2ccccc2)CC1	11%[9.24 µM]	?	i	4%	-1%	?
O=C(N/N=C/c1c(O)ccc2ccccc12)c1ccc(Br)o1	?	5.8µM*	?	?	1.2µM*	?
CN(C)S(=O)(=O)c1ccc(N2CCN(S(=O)(=O)c3ccc(F)cc3)CC2)c(Cl)c1	10µM*	7.1µM*	?	2%	-3%	5.8µM*
COc1ccccc1CNc1nc(NCc2ccccc2OC)c2sccc2n1	21µM*	23µM*	?	.	.	?
CCOc1ccc(CNc2ccc3c(c2)ncn3C(C)(C)C)cc1	-1%	-4%	i	-1%	4%	i
COCCNS(=O)(=O)c1ccc(OCC(=O)OC)c(Cl)c1	6%	10%	i	0%	-15%	i
Cc1cccc(NC(=O)CNC(=O)Cn2ncc(Cl)c(Cl)c2=O)c1C	26µM*	7.3µM*	?	5.2µM*	8.2µM*	?
Fc1cc2[nH]c(=S)[nH]c2cc1Cl	-1%	1%	8.2µM*	0%	6%	3.7µM*
Cc1c(C(=O)O)cccc1-c1ccc(/C=N/Nc2ccc(Br)cc2)o1	-23%	?	?	18µM*	5%	i
COc1ccc(-c2ccc(-c3nnn(CC(=O)N4CCOCC4)n3)cc2)cc1	-5%	-2%	i	11%	14%	?
CCOc1ccccc1Nc1nc(N)nc(CN(C)C2CCCCC2)n1	-3%	3%	i	6%	3%[9.22 µM]	i
CCn1c(N2CCN(S(=O)(=O)c3ccc(OC)cc3)CC2)nc2ccccc21	-29%	?	i	-2%	6%	13µM*
Cc1ccc(CSC2=NCCN2C(=O)C2CC2)cc1	14%	8%	i	-4%	2%	i
BrC(=C\c1ccccc1)/C=N/Nc1nc2ccccc2[nH]1	-4%	?	i	8.2µM*	?	?
